Measurements published in PubChem BioAssay (NCI).
This is part of a sample that, as a whole, favours compounds with a hit. Of some 79,000 tested, about 15% had one in any assay. Active and inactive are the calls of the source. Cut-off read from the data, not from the text of the source: active = growth inhibition above about 70%; inactive = the rest.

Assay: NCI Yeast Anticancer Drug Screen. Data for the mlh1 rad18 strain (AID 175)
Details: S. cerevisiae mlh1 rad18 strain growth inhibition; at 5.0 µM (retest, dose inferred, filed as 0.5); active compounds read high
How it was run: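 A repair-deficient yeast strain is exposed to test compound, and growth is scored relative to vehicle-treated controls.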

Structure (SMILES) | growth inhibition
COC(=O)C12OCC34C(CC5C(C)C6=CC(=O)OC6=CC5(C)C3C(O)C1O)OC(=O)C(OC(C)=O)C24 (configuration not stated) | 79% (active)
O=S(=O)(c1cc(Cl)ccc1Cl)N1CCc2ccccc2C1 | -17% (inactive)
CSC(=S)n1nc(-c2cccs2)c(N=Nc2ccc(Cl)cc2)c1C(F)(F)F | 19% (inactive)
O=[N+]([O-])C1=Cc2ccccc2S(=O)(=O)CC1 | 21% (inactive)
COc1ccc(/C=N/n2c(C)nc3c(sc(=S)n3-c3ccccc3)c2=O)cc1 | 22% (inactive)
Fc1ccc(NC(=S)SCc2ccccc2)cc1F | 0% (inactive)
O=[N+]([O-])c1cccc2c1[nH]c1c(-c3ccccc3)nccc12 | 0% (inactive)
CCOC(=O)CC(=O)/C=C/c1ccncc1 | 1% (inactive)
c1ccc([P+](c2ccccc2)(c2ccccc2)C2CCCC2)cc1 | 11% (inactive)
COc1cc(Cc2n[nH]c(=S)n2-c2ccccc2)c(S(N)(=O)=O)cc1OC | 0% (inactive)
CCCCCN(CCCCC)CCNc1ccc(C)c2sc3ccccc3c(=O)c12 | 9% (inactive)
COC(=O)[C@@]12OC[C@]34[C@H]([C@@H](O)[C@@H]1O)[C@@]1(C)CC(=O)C(O)=C(C)[C@@H]1C[C@H]3OC(=O)[C@H](OC(=O)C(Cc1ccccc1)NC(=O)OC(C)(C)C)[C@@H]24 (some centres not stated) | 3% (inactive)
CC(=O)Nc1ccc(C(=O)C(C)Br)cc1 (configuration not stated) | 40% (inactive)
COc1ccc2c(c1)[n+]([O-])c(C(N)=O)c(N)[n+]2[O-] | 42% (inactive)
Cc1c2c(c(C)c3c4c(oc13)CCCC4)C=NCC2 | -5% (inactive)
CC1C(C(=O)O)CC([N+](=O)[O-])C(Cl)C1[N+](=O)[O-] (configuration not stated) | 9% (inactive)
CCN(CC)c1ccc(N=C2C=C(C(=O)Nc3cccc(Cl)c3)C(=O)c3ccccc32)c(C)c1 | -34% (inactive)
C[N+](C)(C)CCN(Cc1cccs1)c1ccccn1 | -3% (inactive)
O=C(c1ccccc1)c1c(CO[N+](=O)[O-])n([O-])c2ccccc2[n+]1=O | 48% (inactive)
CCC[C@H]1[C@H](CCC)[C@@]2(OC(=O)C3=C2CCC=C3)[C@]12OC(=O)C1=C2CCC=C1 | 1% (inactive)
O=C(CC(=O)c1ccccc1NC1=Cc2ccccc2C(=O)C1=O)C(=O)NC1=C(Cl)C(=O)c2ccccc2C1=O | 37% (inactive)
C=CC[P+](CC[P+](CC=C)(c1ccccc1)c1ccccc1)(c1ccccc1)c1ccccc1 | 1% (inactive)
NCC1CCNCC1 | 10% (inactive)

Same assay, conditions: S. cerevisiae mlh1 rad18 strain growth inhibition; at 50.0 µM (retest, dose inferred, filed as 5.0); active compounds read high

Structure (SMILES) | growth inhibition
CCOC(=O)C[P+](c1ccc(C)cc1)(c1ccc(C)cc1)c1ccc(C)cc1 | 93% (active)
O=C(NCCl)Nc1ccccc1 | 83% (active)
O=c1[nH]c2ccccc2c2cccc(F)c12 | 81% (active)
O=C(c1c(F)c(F)c(F)c(F)c1F)N1CCN(C(=O)c2c(F)c(F)c(F)c(F)c2F)C1=S | 92% (active)
O=C(CNS(=O)(=O)Cc1ccccc1)NCC(=O)NNc1ccccc1 | 76% (active)
CC1(C)C(=O)N(CCCCCCN2C(=O)C(C)(C)c3ccccc32)c2ccccc21 | 3% (inactive)
CC(=O)Nc1cccc2c1ccc1ccc3ccccc3c12 | 52% (inactive)
COc1ccc(-c2noc(=O)c3ccccc23)cc1 | 1% (inactive)
c1ccc([B-](c2ccccc2)(c2ccccc2)c2ccccc2)cc1 | -2% (inactive)
CCc1cccc(C)c1N1C(=O)C(=O)C(c2nc3ccccc3o2)/C(=N\NS(=O)(=O)c2ccc(C)cc2)C1=O (configuration not stated) | 15% (inactive)
Cc1ccc(-[n+]2cc([O-])on2)cc1 | 22% (inactive)
CCOC(=O)C(Cc1cn(S(=O)(=O)c2ccccc2)c2ccccc12)(NC(C)=O)C(=O)OCC | 35% (inactive)
CC(=O)N1C=C2CCC3c4ccccc4NC3C2CC1 (configuration not stated) | -2% (inactive)
O=c1cccccc1[O-].O=c1cccccc1[O-].O=c1cccccc1[O-].[Ce+3] | 26% (inactive)
CC(=O)OC(C#N)CC(C)(C)/[N+]([O-])=[N+](\[O-])C(C)(C)CC(C#N)OC(C)=O (configuration not stated) | 80% (active)
O=C(O)C1(Cc2ccc3c(c2)CCC3)Cc2cc3c(cc2C1)CCC3 | 14% (inactive)
COC(=O)C12OCC34C(CC5C(C)C6=CC(=O)OC6=CC5(C)C3C(O)C1O)OC(=O)C(OC(C)=O)C24 (configuration not stated) | 99% (active)
O=S(=O)(c1cc(Cl)ccc1Cl)N1CCc2ccccc2C1 | -31% (inactive)
CSC(=S)n1nc(-c2cccs2)c(N=Nc2ccc(Cl)cc2)c1C(F)(F)F | 56% (inactive)
O=[N+]([O-])C1=Cc2ccccc2S(=O)(=O)CC1 | 97% (active)

Structure (SMILES) | growth inhibition
COc1ccc(/C=N/n2c(C)nc3c(sc(=S)n3-c3ccccc3)c2=O)cc1 | -12% (inactive)
Fc1ccc(NC(=S)SCc2ccccc2)cc1F | 97% (active)
O=[N+]([O-])c1cccc2c1[nH]c1c(-c3ccccc3)nccc12 | 89% (active)
CCOC(=O)CC(=O)/C=C/c1ccncc1 | 3% (inactive)
c1ccc([P+](c2ccccc2)(c2ccccc2)C2CCCC2)cc1 | 32% (inactive)
COc1cc(Cc2n[nH]c(=S)n2-c2ccccc2)c(S(N)(=O)=O)cc1OC | -62% (inactive)
CCCCCN(CCCCC)CCNc1ccc(C)c2sc3ccccc3c(=O)c12 | 97% (active)
COC(=O)[C@@]12OC[C@]34[C@H]([C@@H](O)[C@@H]1O)[C@@]1(C)CC(=O)C(O)=C(C)[C@@H]1C[C@H]3OC(=O)[C@H](OC(=O)C(Cc1ccccc1)NC(=O)OC(C)(C)C)[C@@H]24 (some centres not stated) | 58% (inactive)
CC(=O)Nc1ccc(C(=O)C(C)Br)cc1 (configuration not stated) | 99% (active)
COc1ccc2c(c1)[n+]([O-])c(C(N)=O)c(N)[n+]2[O-] | 99% (active)
Cc1c2c(c(C)c3c4c(oc13)CCCC4)C=NCC2 | 45% (inactive)
CC1C(C(=O)O)CC([N+](=O)[O-])C(Cl)C1[N+](=O)[O-] (configuration not stated) | 93% (active)
CCN(CC)c1ccc(N=C2C=C(C(=O)Nc3cccc(Cl)c3)C(=O)c3ccccc32)c(C)c1 | -43% (inactive)
C[N+](C)(C)CCN(Cc1cccs1)c1ccccn1 | -13% (inactive)
O=C(c1ccccc1)c1c(CO[N+](=O)[O-])n([O-])c2ccccc2[n+]1=O | 99% (active)
CCC[C@H]1[C@H](CCC)[C@@]2(OC(=O)C3=C2CCC=C3)[C@]12OC(=O)C1=C2CCC=C1 | 98% (active)
O=C(CC(=O)c1ccccc1NC1=Cc2ccccc2C(=O)C1=O)C(=O)NC1=C(Cl)C(=O)c2ccccc2C1=O | 90% (active)
C=CC[P+](CC[P+](CC=C)(c1ccccc1)c1ccccc1)(c1ccccc1)c1ccccc1 | -1% (inactive)
NCC1CCNCC1 | 0% (inactive)
